This is a sample that favours compounds with a hit; in the whole collection about 11% have one here.
RORgamma inh = blocks mouse ROR gamma transcriptional activity; AID 2551; Drosophila S2 Gal4-RORgamma UAS-luciferase reporter, 20 h; Potency, µM (doses to about 53.6 µM), hits mostly inhibitors; 5.4% of 310,000 active; further: nearly all actives have a fitted effect of over 60% in size
Target sequence (P51450 whole entry, looked up, the tested form may be a part): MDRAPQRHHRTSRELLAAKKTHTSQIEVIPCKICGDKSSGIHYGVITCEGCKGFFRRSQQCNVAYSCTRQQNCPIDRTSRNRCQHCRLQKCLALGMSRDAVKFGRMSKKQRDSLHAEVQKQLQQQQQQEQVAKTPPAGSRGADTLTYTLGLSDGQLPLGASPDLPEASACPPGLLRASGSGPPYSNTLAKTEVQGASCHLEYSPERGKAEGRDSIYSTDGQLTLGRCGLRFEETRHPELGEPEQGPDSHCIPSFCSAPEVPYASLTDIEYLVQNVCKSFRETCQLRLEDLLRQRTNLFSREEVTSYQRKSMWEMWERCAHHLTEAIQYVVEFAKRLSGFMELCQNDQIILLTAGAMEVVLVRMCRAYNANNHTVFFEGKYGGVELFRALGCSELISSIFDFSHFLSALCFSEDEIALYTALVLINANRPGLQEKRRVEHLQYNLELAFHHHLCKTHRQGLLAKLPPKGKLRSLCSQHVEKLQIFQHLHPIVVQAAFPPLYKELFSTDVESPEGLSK
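Luciferase reporter read in Schneider cells carrying Gal4-RORγ (mouse) and UAS-Photinus luciferase; cells given compound 1 h before 700 uM copper sulfate induction, then incubated 20 h at ambient temperature.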
MCF10A rerep = inducers of DNA re-replication in MCF 10A breast cells. MCF 10A DNA re-replication, Hoechst nuclear intensity, 48 h. Potency, µM (highest dose often 46.1 µM), usual class: activators. 2.9% of 350,000 active. AID 624296; further: nearly all actives have a fitted effect of over 50% in size
IL1B secr inh = inhibitors of inflammasome signaling (IL-1 beta secretion); activity change, % at 57.5 µM; 4.7% of 360,000 active; THP-1 LPS/ATP IL-1B secretion, AlphaLISA, 16 h; stronger effect = lower value; in the data active means activity change below about -50%; inconclusive means mostly about -30% to -49%
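THP-1 cells pretreated 1 hr with compounds (up to 57.5 uM final), then stimulated with LPS (250 ng/mL final) plus ATP (1.25 mM final); secreted IL-1B measured by AlphaLISA after 16 hr, decreased signal indicating inhibition.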
SW480 rereplic = induces DNA re-replication in SW480 colon adenocarcinoma cells; SW480 DNA re-replication, Hoechst DNA content imaging, 48 h; Potency, µM (doses to about 46.1 µM), usual class: activators; 1.8% of 340,000 active; AID 624297; further: nearly all actives have a fitted effect of over 55% in size
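250 cells/well; 23 nL cpd via pin tool; 48 hr, 37 C, 5% CO2; Hoechst 40 min; imager read of total nuclear intensity, ex 405/em 500-530 nm.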
VP16 counter = Gal4-VP16 reporter inhibition counter-screen | 3.5% of 310,000 active | Drosophila S2 Gal4-VP16 UAS-luciferase, luminescence, 20 h | Potency, µM (top dose mostly 53.6 µM), hits mostly inhibitors | AID 2546;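 further: Gal4-VP16 expression switched on by copper sulfate through the metallothionein promoter; nearly all actives have a fitted effect of over 50% in size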
Numbers stand for hits; – = inactive; ? = inconclusive; · = not tested or not shown; [ ] = dose if it differs, or a comment. Unless noted, the call rests on the fitted dose curve; in most records, active means well fitted curve in the direction sought with a large enough effect; inconclusive means small, poorly fitted or top-dose-only effect, or another doubt; inactive means no such curve, though single readings can be large; an effect the other way counts as inactive or inconclusive.

SMILES	RORgamma inh	MCF10A rerep	IL1B secr inh	SW480 rereplic	VP16 counter
Cn1c(=O)c(NC2CCCCC2)c2c3c(cccc31)C(=O)c1ccccc1-2	–	3.66µM	-66.4	23.1µM	–
COC(=O)c1ccc(NC(=O)Nc2ccc(F)c(Cl)c2)cc1	–	?	-88.8	–	–
COCCN(C(=O)COC(=O)C(C)(C)Oc1ccc(Cl)cc1)c1c(N)n(Cc2ccccc2)c(=O)[nH]c1=O	·	–	–	–	·
Nc1ccc(S(=O)(=O)Nc2nc(-c3ccccc3)cc(-c3ccccc3O)n2)cc1	·	·	–	·	·
Nc1nonc1-c1nc2ccccc2n1CC(=O)NC1CCCC1	–	–	–	–	–
CC(C)c1ccccc1-n1c(SCC(=O)c2ccc3c(c2)NC(=O)CO3)nc2ccccc2c1=O	2.82µM	–	–	–	–
Cn1nc(C(C)(C)C)cc1NC(=O)Nc1cc(Cl)cc(Cl)c1	?	?	-98	?	–
COCCCn1c(=S)[nH]c2ncccc2c1=O	11µM	–	–	–	–
Cc1cc(N(C)C)nc(Nc2ccccc2)n1	·	–	-79	–	·
COC(=O)C1(C(=O)OC)c2cc3c(cc2CN(S(=O)(=O)c2ccc(C)cc2)C1CC(C)=O)OCO3 (stereo not given)	·	·	–	·	·
Cc1cc(Cl)ccc1NC(=S)NCc1ccc(F)cc1	6.31µM	–	-56.4	–[9.22 µM]	7.08µM
CCOC(=O)c1c(NC(=O)CSc2nc3ccc(C)cc3[nH]2)sc2c1CC(C)(C)NC2(C)C	·	?	-85	?	·
O=C(O)CN1C(=O)C2(OCCO2)c2cc(Br)ccc21	·	–	–	–	·
COc1ccc2c(c1OC)c(=O)n1c3ccc(OC(C)C(=O)NCCCN4CCOCC4)cc3c3ccnc2c31 (stereo not given)	–	5.8µM	?	18.4µM	–
Cc1ccc(/C=N/NC(=O)c2ccc3c(c2)OCCO3)s1	5.6µM	?	–	16µM	?
O=C(O)c1ccc(Oc2ccc(C(F)(F)F)cn2)cc1	–	–	–	–	–
O=C/C(=C\Nc1ccc(Cl)cn1)c1nc2ccccc2o1	14.1µM	?	–	–	22.4µM
O=C(COc1ccc(Br)cc1Br)NC(=S)N1CCCc2ccccc21	–	–	–	–	–
COc1ccc(/[N+]([O-])=C/c2ccco2)cc1	·	?	–	–	·
CN(C(=O)c1ccc(NC(=O)Cc2cccc(NC(=O)C3CCN(C(=O)c4ccccc4)CC3)c2)cc1)C1CCCC1	·	?	–	–	·
CC(=O)C1=C(C)NC(SCC(=O)c2ccc(Cl)cc2)=C(C#N)C1CC(C)C (stereo not given)	11µM	?	–	–	?
CNc1cc(-c2ccccc2C(F)(F)F)ncn1	–	·	·	·	–
OCCCn1c(-c2ccccc2)nc(=S)c2c1CCCC2	–	–	–	–	–
Cc1ccc(N(C(=O)CNC(=O)c2ccco2)C(C(=O)NCC2CCCO2)c2ccccc2)c(C)c1 (stereo not given)	–	–	–	–	–
O=c1c2ccccc2nc(/C=C/c2ccc(Br)cc2)n1CCCO	–	?	?	–	–
SMILES	RORgamma inh	MCF10A rerep	IL1B secr inh	SW480 rereplic	VP16 counter
NNC(=O)c1cc(Cl)ccc1Cl	11.2µM	?	–	?	–
OC[C@H]1OC(O)(CN2CCOCC2)[C@H](O)[C@@H]1O (stereo not given in full)	–	·	·	·	–
COc1c2c(cc3c1C(CC(O)C(C)C)N(C)CC3)OCO2 (stereo not given)	–	·	·	·	–
Cn1c(SCC(=O)Nc2ccc(Cl)cc2F)nnc1-c1ccco1	–	–	–	–	–
COc1ccc(-c2csc(NC(=O)c3cc(=O)c4ccccc4o3)n2)cc1OC	–	–	–	–	–
O=C1N/C(=N\N=C\c2cccs2)SC1Cc1ccc(Cl)c(Cl)c1 (stereo not given)	0.45µM	–	–	–	0.71µM
CCN(CC(=O)NC(C)C)Cc1nc2c(Br)cc(Br)cc2c(=O)[nH]1	2.24µM	–	–	–	7.08µM
CN=c1scc(-c2cccs2)n1/N=C/c1ccccc1O	–[10 µM]	15µM	–	–	–
COc1ccccc1N1CCN(Cc2nc(-c3ccc(F)cc3)oc2C)CC1	–	–	–	–	–
COc1ccc(S(=O)(=O)NCc2ccncc2)cc1NC(=O)c1ccc(Cl)cc1	·	–	-66.5	–	·
CCCCOc1ccc(CNC(=S)N/N=C/c2ccc(OC)c(OC)c2)cc1	4.5µM	–	?	?	2.5µM
CC(=O)Nc1cccc(-c2csc(C(O)c3cccc(Cl)c3)n2)c1 (stereo not given)	·	·	–	·	·
CN(C(=O)CSc1nc(N)c2c3c(sc2n1)CSC(C)(C)C3)c1ccccc1	–	8.2µM	-55	–	–
CCOc1ccc(N2C(=O)CC(Sc3nc(C)cc(C)n3)C2=O)cc1 (stereo not given)	–[10 µM]	–	–	–	–
COC(=O)C1C(O)CC[C@@H]2CN3CCc4c([nH]c5ccccc45)C3C[C@@H]12 (stereo not given in full)	–	·	·	·	–
NC(=O)NCC12CC3CC(CC(C3)C1)C2	–	–	–	–[9.22 µM]	–
O=C(NC(=S)Nc1ccc(S(=O)(=O)N2CCCC2)cc1)C1CC1	10µM	?	–	?	–
CCc1ccc(NC(=O)NC2CCCCCCC2)cc1	–	–	-71	–	–
O=C(N/N=C/c1ccc[nH]1)c1cc(-c2cccs2)nc2ccccc12	2.8µM	–	–	–	6.3µM
C=CC[C@H](CC(=O)N[C@H](CO)Cc1ccccc1)C(=O)N[C@H](COC(=O)[C@@H](CC=C)Cc1ccc(F)cc1)Cc1c[nH]c2ccccc12	·	–	–	–[9.22 µM]	·
COc1ccccc1NC(=O)c1nnn(CC(=O)Nc2cccc(SC)c2)c1N	6.31µM	–	–	–	?
CCNc1nc(NCC)nc(N/N=C/c2ccccc2)n1	14.1µM	–	–	–	–
O=S(=O)(O)c1cc(O)c2c(N=Nc3ccc(Nc4ccccc4)c4c(S(=O)(=O)O)cccc34)cc(S(=O)(=O)O)cc2c1	?	–	·	–	–
COc1ccc(CNC(=O)C(C#N)c2nc3ccccc3nc2N2CCCC2)cc1 (stereo not given)	–	12µM	–	?	–
CCN1CCN(S(=O)(=O)c2cc3c(cc2Cl)NC(=O)CO3)CC1	–	–	–	–	–
Cc1sc2nc(CN3CCOCC3)nc(NCCc3ccccc3)c2c1C	7.1µM	–	–	–	?
O=[N+]([O-])c1cc(C(F)(F)F)ccc1NCCNC(=S)Nc1ccc(Cl)cc1	?	–	-88.3	?	?
O=C1CCN(Cc2ccccc2)C=C1c1cccc(O)c1	·	?	–	–	·
CC(C)(C)NC(=O)CSc1nc2ccc(NC(=O)CSc3nnnn3Cc3ccccc3)cc2s1	–	–	–	–	11µM
Cc1ccc2[nH]c(-c3cccc(F)c3)cc(=O)c2c1	–	1.16µM	–	0.82µM	–
